# Columns and labels:
# [1] = tested on: T1, PIP5K2B; conditions: Compound Concentration (nM):1000
# T1 construct: gene PIP4K2B
# [2] = tested on: T2, PIP5K2C; conditions: Compound Concentration (nM):1000
# T2 construct: gene PIP4K2C
# [3] = tested on: T3, PKAC-alpha; conditions: Compound Concentration (nM):1000
# T3 construct: gene PRKACA
# [4] = tested on: T4, PKAC-beta; conditions: Compound Concentration (nM):1000
# T4 construct: gene PRKACB
# [5] = tested on: PKMYT1; conditions: Compound Concentration (nM):1000
# [6] = tested on: PKN1; conditions: Compound Concentration (nM):1000
# [7] = tested on: PKN2; conditions: Compound Concentration (nM):1000
# [8] = tested on: PKNB(M.tuberculosis); conditions: 1 µM
# [9] = tested on: PLK1; conditions: Compound Concentration (nM):1000
# [10] = tested on: PLK2; conditions: Compound Concentration (nM):1000
# [11] = tested on: PLK3; conditions: Compound Concentration (nM):1000
# [12] = tested on: PLK4; conditions: Compound Concentration (nM):1000
# [13] = tested on: PRKCD; conditions: Compound Concentration (nM):1000
# [14] = tested on: PRKCE; conditions: Compound Concentration (nM):1000
# [15] = tested on: PRKCH; conditions: Compound Concentration (nM):1000
# [16] = tested on: PRKCI; conditions: Compound Concentration (nM):1000
# [17] = tested on: PRKCQ; conditions: Compound Concentration (nM):1000
# [18] = tested on: PRKD1; conditions: Compound Concentration (nM):1000
# [19] = tested on: PRKD2; conditions: Compound Concentration (nM):1000
# [20] = tested on: PRKD3; conditions: Compound Concentration (nM):1000
# 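Note: KINOMEscan scanMAX binding as percent activity remaining versus control; lower means stronger binding.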
SMILES,Percent Control [1] [%],Percent Control [2] [%],Percent Control [3] [%],Percent Control [4] [%],Percent Control [5] [%],Percent Control [6] [%],Percent Control [7] [%],Percent Control [8] [%],Percent Control [9] [%],Percent Control [10] [%],Percent Control [11] [%],Percent Control [12] [%],Percent Control [13] [%],Percent Control [14] [%],Percent Control [15] [%],Percent Control [16] [%],Percent Control [17] [%],Percent Control [18] [%],Percent Control [19] [%],Percent Control [20] [%]
Cl.O=C(Nc1ccc(Oc2ccc3[nH]c(NC(=O)c4ccco4)nc3c2)cc1)Nc1cc(C(F)(F)F)ccc1F [GW683134A],100,76,100,100,100,100,79,99,100,88,86,100,99,100,92,100,100,68,100,82
COc1cc(C=NNc2ncnc3c2cnn3-c2ccccc2)ccc1O [GW513184X],59,1.4,100,100,100,81,100,86,100,37,71,77,100,88,100,100,86,100,100,100
CCS(=O)(=O)c1ccc(OC)c(Nc2ncc(-c3cccc(OC)c3)o2)c1 [GW580509X],91,11,100,100,100,100,100,100,92,86,94,50,100,62,100,100,100,100,100,100
Cc1cc(O)cc(C)c1/C=C/c1cncc(C(N)=O)c1 [GW435821X],100,84,100,100,74,100,65,99,100,93,90,85,87,93,100,100,90,100,100,79
O=C1Nc2ccc(C(=O)c3ccco3)cc2C1=Cc1cc(Cl)c(O)c(Cl)c1 [GW406108X],95,65,100,100,100,83,63,90,49,27,37,63,100,100,100,100,100,100,100,100
Cl.c1ccc(Cc2nc3ccc(Nc4ncnc5ccccc45)cc3[nH]2)cc1 [GR269666A],100,71,100,100,100,92,100,100,80,100,100,100,100,78,100,100,88,100,100,100
CN(C)CCNC(=O)Nc1ccc(N(C)c2ccnc(Nc3ccc(CS(C)(=O)=O)cc3)n2)cc1.Cl [GW830900A],33,3.7,100,100,100,83,64,94,86,100,90,24,100,100,100,85,100,100,100,100
COc1cccc(-c2c[nH]c3c(N/N=C/c4ccncc4)ncnc23)c1 [GW814408X],100,9.1,100,100,100,100,100,99,95,100,100,96,100,100,100,30,100,100,100,91
NS(=O)(=O)c1ccc(N/N=C2\C(=O)Nc3ccc(Cl)cc32)cc1 [GW280670X],98,81,100,100,100,100,97,100,100,100,95,89,99,100,100,100,100,100,100,100
NS(=O)(=O)c1ccc(N/N=C2\C(=O)Nc3ccc(C(=O)NCc4ccncc4)cc32)cc1 [GW300657X],100,51,100,100,83,100,81,100,74,90,83,39,100,97,96,80,100,100,94,85
Cl.O=C(O[C@H]1CN[C@H](C#Cc2cc3ncnc(Nc4ccc5c(cnn5Cc5ccccc5)c4)c3s2)C1)N1CCOCC1 [GSK200398A],100,98,100,93,96,88,69,91,76,92,91,69,100,88,100,100,64,100,93,100
COc1cccc(-n2ncc3c(N/N=C/c4ccncc4)ncnc32)c1 [GW784752X],91,19,100,99,100,100,100,100,88,94,88,84,100,100,99,72,100,100,100,91
CC(C)COC(=O)c1ccc2c(c1)/C(=C/Nc1ccc(S(N)(=O)=O)cc1)C(=O)N2 [GW416981X],100,65,100,100,100,100,71,86,100,59,83,64,100,100,100,100,100,100,100,61
CCn1c(-c2nonc2N)nc2c(C#CC(C)(C)O)nc(OCCNC)cc21.Cl [GSK949675],100,78,21,16,100,9.3,100,0.7,100,100,100,90,40,0,15,61,3.3,95,100,88
COc1cc(/C=N/Nc2ncnc3[nH]ncc23)ccc1O [GW578748X],74,24,100,100,100,100,100,50,84,31,52,36,78,100,100,63,96,100,100,85
O=C(Nc1n[nH]c2nc(-c3ccc(O)cc3)c(Br)cc12)C1CC1 [SB-725317],100,91,100,100,100,89,100,31,100,83,88,82,45,46,78,90,58,100,100,99
NS(=O)(=O)c1ccc(N/N=C2\C(=O)Nc3ccc(C(=O)NCCc4c[nH]cn4)cc32)cc1 [GW300660X],100,48,100,100,100,100,80,92,100,75,76,81,100,98,100,90,100,100,100,85
Nc1ncnc2occ(-c3ccc(NC(=O)Nc4cc(C(F)(F)F)ccc4F)cc3)c12 [GW770249X],100,77,100,100,100,100,90,100,100,1.9,16,80,76,94,100,100,100,100,100,85
CN(C)c1cc2c(Nc3ccc4c(cnn4Cc4ccccc4)c3)ncnc2cn1 [GW282974X],100,100,100,95,73,90,88,68,71,100,100,66,100,100,97,88,100,100,95,89
CC1=C(C(=O)Nc2ccc3[nH]ncc3c2)C(c2ccc(Cl)c(Cl)c2)CC(=O)N1 (stereo not shown) [GSK299115A],99,82,81,63,77,39,65,85,70,100,84,87,100,94,100,91,95,100,85,47
